From paper PMC7819943, “Rice protein-binding microarrays: a tool to detect cis-acting elements near promoter regions in rice” come the findings set out here.

Whole data set: some 39,000 sequences, median “fluorescence intensity (a.u.)” near 4,300, cut for the highest 2% near 39,000. Many of the other results were omitted from the sample, so the highest values are more common in it than they were.

The experiment deals with T1, OsSMF1 (Oryza sativa, UniProt Q6ZLB0 1-436).
T1 sequence: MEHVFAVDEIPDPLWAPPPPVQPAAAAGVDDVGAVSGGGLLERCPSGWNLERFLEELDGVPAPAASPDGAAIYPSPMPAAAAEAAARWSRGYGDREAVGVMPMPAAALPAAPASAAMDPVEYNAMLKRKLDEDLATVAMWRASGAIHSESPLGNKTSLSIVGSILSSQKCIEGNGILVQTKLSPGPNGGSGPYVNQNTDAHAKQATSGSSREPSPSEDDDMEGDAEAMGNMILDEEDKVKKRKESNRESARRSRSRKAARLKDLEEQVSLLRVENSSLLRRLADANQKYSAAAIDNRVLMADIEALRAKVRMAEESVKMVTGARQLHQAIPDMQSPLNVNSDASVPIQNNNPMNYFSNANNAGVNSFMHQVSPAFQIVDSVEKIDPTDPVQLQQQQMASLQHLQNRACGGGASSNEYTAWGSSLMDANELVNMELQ
The experiment can be described thus: protein-binding microarray (RPBM); PBS, 2% BSA, 51.3 ng/ul salmon testes DNA, 50 uM zinc acetate, 200 nM TF, 25 C, 1 h; high values mean tight binding. Particulars: protein: recombinant; tags: N-terminal polyhistidine and DsRed monomer fusion (pET32a); chain copies: 2; label: CyDye5-dUTP incorporated in the synthesized complementary strand; 3' TTTTT single-stranded linker to array surface; dsDNA, one strand shown. In outline:
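The binding signal is fluorescence intensity per array feature (arbitrary units). Readings came from an Axon 4000B scanner after a washed, 2% BSA-blocked, double-stranded custom Agilent array had been incubated for 1 h at 25 °C with 200 nM protein and 50 µM zinc acetate. The protein was a Ni–NTA-purified transcription factor fused N-terminally to polyhistidine and DsRed, expressed in E. coli BL21-CodonPlus.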
“ATCTCCATCTGGCGAGCAGAGGCCGGGGAGGGAGGGGCGCCGGAGTCACCTAGTGCAG”: the binding signal is 3870 fluorescence intensity (a.u.).

In the case of “CTCCGCCGCTGGCCGCCTTGCCTGCTTGAGAGGAGGAGAGCGGAGTCACCTAGTGCAG”, the binding signal was 26800 fluorescence intensity (a.u.).

On to “GTGATTTATCCGAGCAGAGTGGCGGCGGCTTCGCCGAGTACGGAGTCACCTAGTGCAG”, for which the binding signal is 39600 fluorescence intensity (a.u.).

For “CATTCCTCTCTTTCCCCTCATCCCTATAAATCCAACATTTCGGAGTCACCTAGTGCAG”, the binding signal was 3440 fluorescence intensity (a.u.).

Regarding “CCAAACTAATTAAGACAGCCAACTCACCTCCATCATATAACGGAGTCACCTAGTGCAG”, the binding signal is 65500 fluorescence intensity (a.u.).

For the sequence “ATGCATCTAAGCATATTAGCTATATACCACATCATTTTCACGGAGTCACCTAGTGCAG”, the binding signal is 4780 fluorescence intensity (a.u.).

Consider “CAGATCGGCAGACCAGACCACGTGTACACCCAACACGAGGCGGAGTCACCTAGTGCAG”, for which the binding signal is 8390 fluorescence intensity (a.u.).

For “CTATACTATTAATATATGGTCTCATCTGTCATACATATATCGGAGTCACCTAGTGCAG”, the binding signal was 3830 fluorescence intensity (a.u.).

For the sequence “AGCGAGAGAAGATGCTGACGTGGCATCATGACATGTGGGGCGGAGTCACCTAGTGCAG”, the binding signal was 19300 fluorescence intensity (a.u.).

On to “CCTCTAGATCCTCTATGGTACTATATGTACAGTGCTGTTTCGGAGTCACCTAGTGCAG”, for which the binding signal is 42900 fluorescence intensity (a.u.).

In the case of “CTGGAGCGGGCGGCCACGGTCACGCCACGTCAGCTTCCATCGGAGTCACCTAGTGCAG”, the binding signal was 42100 fluorescence intensity (a.u.).

Regarding “CTCCCGCCGTGGCACGCGCGACGTGCCGCGTGCGCACAGGCGGAGTCACCTAGTGCAG”, the binding signal was 46800 fluorescence intensity (a.u.).

Turning to “AATCGTGCTCGATTGACCTCACTAATTCATCCCTGTAACCCGGAGTCACCTAGTGCAG”, the binding signal was 25700 fluorescence intensity (a.u.).

Consider “CAGAGTTCCGTTCTGAATTTCTGGTGAGTCATCTGCTGAACGGAGTCACCTAGTGCAG”, for which the binding signal was 8920 fluorescence intensity (a.u.).

In the case of “TCACTGCGTGCATGTATGTACGTGGATTGTCCAATTACAACGGAGTCACCTAGTGCAG”, the binding signal was 3300 fluorescence intensity (a.u.).

As for “GTGGCATTGACGTGGCGCTTACGTGTCAATTCTACTCCGGCGGAGTCACCTAGTGCAG”, the binding signal is 44200 fluorescence intensity (a.u.).

For “GCAGTAGACACGACGTACTTGTCAATGGTGAGGCATTTATCGGAGTCACCTAGTGCAG”, the binding signal is 3350 fluorescence intensity (a.u.).

Take “CTCTCCTCTCCTCTTGGTGATGACTGATCGATGACCACCACGGAGTCACCTAGTGCAG”: the binding signal is 4680 fluorescence intensity (a.u.).

As to “AGATGGGCTTGAGAATGTGATGTCTCGTTTAATTGGGCCCCGGAGTCACCTAGTGCAG”, the binding signal was 3310 fluorescence intensity (a.u.).

“GATATCATGTAGGAGTAGTAGTTGTTATGTGTGTGGGCTACGGAGTCACCTAGTGCAG”: the binding signal is 13000 fluorescence intensity (a.u.).

On to “TTGTTAACTGCTGATGTGTGACCTGACTGTTAAAAGCTGCCGGAGTCACCTAGTGCAG”, for which the binding signal is 9170 fluorescence intensity (a.u.).

Turning to “GACTTGTCCATGCATGCATGCATGACTTGTGTTCAGCCACCGGAGTCACCTAGTGCAG”, the binding signal was 3700 fluorescence intensity (a.u.).

As to “AACCCTAAGACTAGAGGCGGGCTGGAGCGTGGAGGCGGGACGGAGTCACCTAGTGCAG”, the binding signal was 3240 fluorescence intensity (a.u.).

For “TGTGTTCTGCAATGCATAATTGCACCAGTTCTAGTACCTGCGGAGTCACCTAGTGCAG”, the binding signal is 45300 fluorescence intensity (a.u.).

Turning to “GAAGGCGGCGCGGAAGTCGGCGCCGGCGACCGGCGGCGTGCGGAGTCACCTAGTGCAG”, the binding signal was 9120 fluorescence intensity (a.u.).

With “GGGCTTCGTCCCCATCATCTCCTGCCACCTCAAACACCTGCGGAGTCACCTAGTGCAG”, the binding signal was 3520 fluorescence intensity (a.u.).

Take “TGCAAATTGTGCTTTTCTATTCTGTTGTGTCTTCTGCTTTCGGAGTCACCTAGTGCAG”: the binding signal is 40700 fluorescence intensity (a.u.).

Consider “GTGATCTTTCCACATACAGAGAGAGAGAGAGCTTGGGATTCGGAGTCACCTAGTGCAG”, for which the binding signal was 40900 fluorescence intensity (a.u.).

Regarding “AGGGGCGGAGGGCAGCGATTTTGGTTGGTAGTAGTACGGGCGGAGTCACCTAGTGCAG”, the binding signal was 3610 fluorescence intensity (a.u.).

For the sequence “ATAGGGTGAGAAAGCACCTCGTTTTCCACGCGCACGCTTCCGGAGTCACCTAGTGCAG”, the binding signal was 3330 fluorescence intensity (a.u.).

With “TTCATATTTATTTGATGACGTGGCTAATCCTGGTCGGATCCGGAGTCACCTAGTGCAG”, the binding signal was 40700 fluorescence intensity (a.u.).

Regarding “TCCCCACCCTCCTCCGCAAGCCACGCCTCTCCCCAAAGTTCGGAGTCACCTAGTGCAG”, the binding signal is 65500 fluorescence intensity (a.u.).

Turning to “AGCCCGGCCCACCACGGGGTTTCCCTCTTCTCTAGGCCCGCGGAGTCACCTAGTGCAG”, the binding signal is 50600 fluorescence intensity (a.u.).

“CTATATTAATTAATGAATTAGCAATTGGATGTACCAATTTCGGAGTCACCTAGTGCAG”: the binding signal is 41000 fluorescence intensity (a.u.).

“ACACTATTAATTGTTTTATTAGGTTTCAGACGTTATTTTGCGGAGTCACCTAGTGCAG”: the binding signal is 3150 fluorescence intensity (a.u.).

Regarding “GCTTGCCGACGCCGACGCCGCCGCCGCCACCGCCGTGGCGCGGAGTCACCTAGTGCAG”, the binding signal is 4150 fluorescence intensity (a.u.).

In the case of “TTTGCATACGTGCATGCTTGATGACGTCATGCTGACGTGGCGGAGTCACCTAGTGCAG”, the binding signal was 63100 fluorescence intensity (a.u.).

Take “CAAACGGGACGAATTCCTAACCCTCGTCATCCGTCCCTTCCGGAGTCACCTAGTGCAG”: the binding signal was 4710 fluorescence intensity (a.u.).

With “GGTCCGGTGTGACACTGTGACCCCGCCGTAACCCCGTAACCGGAGTCACCTAGTGCAG”, the binding signal is 4060 fluorescence intensity (a.u.).

Consider “CAAACAAGCCACGTAGATGCCACGTCATCCAAAACCGCCTCGGAGTCACCTAGTGCAG”, for which the binding signal is 29600 fluorescence intensity (a.u.).

As for “TTACCCTTAGTCATTTGACCCTATTACATGTGGGACCCACCGGAGTCACCTAGTGCAG”, the binding signal is 3900 fluorescence intensity (a.u.).

With “AAACATAACAATATTTTCAACATAAAACAAATAATGTTATCGGAGTCACCTAGTGCAG”, the binding signal was 3530 fluorescence intensity (a.u.).

For “GGCAACGCACCACGCTGCACGCGTCCGTGGTCGCCGCGAACGGAGTCACCTAGTGCAG”, the binding signal is 3150 fluorescence intensity (a.u.).

For the sequence “AATTGTTTACTGATCTTTGCGTTAATGATGATTGTGCCCTCGGAGTCACCTAGTGCAG”, the binding signal was 3160 fluorescence intensity (a.u.).

For the sequence “TTTTGGATTCCCTTTTCATCCATGGATGCATGTGTTCCTTCGGAGTCACCTAGTGCAG”, the binding signal was 3220 fluorescence intensity (a.u.).

As to “AGATGATCTAGGCGTGCGTGCATGCATGCGTGGCCCGCCACGGAGTCACCTAGTGCAG”, the binding signal is 4340 fluorescence intensity (a.u.).

“CGGAAAAGAAAGCCATGGAAGAAATGACGCAAGCAGCGGACGGAGTCACCTAGTGCAG”: the binding signal is 4230 fluorescence intensity (a.u.).

Consider “ACTGGCCGTGACGCATTTCAACCTCTTGATCTGAACTGCCCGGAGTCACCTAGTGCAG”, for which the binding signal was 3620 fluorescence intensity (a.u.).

Take “AAATTGCCACGTAAGTGCCATGTCATATGAAGACCGAGTCCGGAGTCACCTAGTGCAG”: the binding signal is 17800 fluorescence intensity (a.u.).

Consider “TAGGCCCACACCTAGTCAGCTCAATCGAAATACAACCCACCGGAGTCACCTAGTGCAG”, for which the binding signal was 3450 fluorescence intensity (a.u.).

As to “GATTCTTCTATGTGGCATGAGGTAACCCTGGGTCGGCTTGCGGAGTCACCTAGTGCAG”, the binding signal was 4110 fluorescence intensity (a.u.).

On to “CGAGGCGGGGTGCACCTTCATGGTCAGTGGCCCGTGGTTCCGGAGTCACCTAGTGCAG”, for which the binding signal was 4270 fluorescence intensity (a.u.).

Take “TAGCATAGCCAACTGCTGACTCCAAATTATCTATAGTCAACGGAGTCACCTAGTGCAG”: the binding signal is 3850 fluorescence intensity (a.u.).

Turning to “ATGCTATTATATAAGAGAAAATATAATGATGCTGGCCGTGCGGAGTCACCTAGTGCAG”, the binding signal was 3240 fluorescence intensity (a.u.).
